“And” between values parts separate entries of the source, which are not always exact repeats. Equal values may be shown once. About 2,000 (36%) of roughly 5,500 compounds were called active. Inconclusive results (about 18%) are left out. Cut-off read from the data, not from the text of the source: active = normalized growth mostly below about 0.91 (no sharp cut-off); inconclusive = no clear call, values can overlap the other calls; inactive = mostly above about 0.92. Some of the results follow.
Test: chemical genetic growth profiling, strain panel (AID 1159580);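 note: tested at 20 µM; growth read once vehicle control cultures reached saturation at 30 °C; 1 = growth at the plate median or of vehicle wells; lower values mean less growth of the strain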
Details: growth OD

Measured: normalized growth

COc1c2c(cc3c1OCO3)CC[N+](C)=C2
inactive: S. cerevisiae deletion strains, locus YAL013W, strain DEP1, stronger effect = lower value 1 | S. cerevisiae deletion strains, locus YAL021C, strain ccr4, stronger effect = lower value 0.977 | S. cerevisiae deletion strains, locus YAL026C, strain drs2, stronger effect = lower value 0.995 | S. cerevisiae deletion strains, locus YAL030W, strain snc1, stronger effect = lower value 0.994 | S. cerevisiae deletion strains, locus YBL061C, strain skt5, stronger effect = lower value 1.01 | S. cerevisiae deletion strains, locus YBR009C, strain hhf1, stronger effect = lower value 0.984 | S. cerevisiae deletion strains, locus YBR021W, strain FUR4, stronger effect = lower value 1.02 | S. cerevisiae deletion strains, locus YBR023C, strain chs3, stronger effect = lower value 1.01 | S. cerevisiae deletion strains, locus YBR171W, strain sec66, stronger effect = lower value 0.997 | S. cerevisiae deletion strains, locus YBR229C, strain ROT2, stronger effect = lower value 0.999 | S. cerevisiae deletion strains, locus YBR231C, strain swc5, stronger effect = lower value 1.03 | S. cerevisiae deletion strains, locus YBR279W, strain paf1, stronger effect = lower value 1 | S. cerevisiae deletion strains, locus YCL011C, strain gbp2, stronger effect = lower value 0.986 | S. cerevisiae deletion strains, locus YCL016C, strain dcc1, stronger effect = lower value 0.974 | S. cerevisiae deletion strains, locus YCL029C, strain bik1, stronger effect = lower value 0.993 | S. cerevisiae deletion strains, locus YCL069W, strain vba3, stronger effect = lower value 0.99 | S. cerevisiae deletion strains, locus YCR088W, strain abp1, stronger effect = lower value 1 | S. cerevisiae deletion strains, locus YDL005C, strain med2, stronger effect = lower value 1 | S. cerevisiae deletion strains, locus YDL035C, strain GPR1, stronger effect = lower value 1.01 | S. cerevisiae deletion strains, locus YDL040C, strain nat1, stronger effect = lower value 1.01 | S. cerevisiae deletion strains, locus YDL074C, strain BRE1, stronger effect = lower value 1.04 | S. cerevisiae deletion strains, locus YDL101C, strain DUN1, stronger effect = lower value 1.02 | S. cerevisiae deletion strains, locus YDL134C, strain PPH21, stronger effect = lower value 1.05 | S. cerevisiae deletion strains, locus YDL185W, strain tfp1, stronger effect = lower value 1.01 | S. cerevisiae deletion strains, locus YDL192W, strain arf1, stronger effect = lower value 1 | S. cerevisiae deletion strains, locus YDR001C, strain nth1, stronger effect = lower value 0.977 | S. cerevisiae deletion strains, locus YDR069C, strain doa4, stronger effect = lower value 1.01 | S. cerevisiae deletion strains, locus YDR101C, strain arx1, stronger effect = lower value 1 | S. cerevisiae deletion strains, locus YDR137W, strain rgp1, stronger effect = lower value 1 | S. cerevisiae deletion strains, locus YDR150W, strain NUM1, stronger effect = lower value 0.993 | S. cerevisiae deletion strains, locus YDR159W, strain sac3, stronger effect = lower value 1.08 | S. cerevisiae deletion strains, locus YDR162C, strain NBP2, stronger effect = lower value 1.05 | S. cerevisiae deletion strains, locus YDR195W, strain ref2 1.01 | S. cerevisiae deletion strains, locus YDR297W, strain sur2, stronger effect = lower value 1.02 | S. cerevisiae deletion strains, locus YDR318W, strain mcm21, stronger effect = lower value 1 | S. cerevisiae deletion strains, locus YDR334W, strain swr1, stronger effect = lower value 0.991 | S. cerevisiae deletion strains, locus YDR335W, strain msn5, stronger effect = lower value 0.996 | S. cerevisiae deletion strains, locus YDR388W, stronger effect = lower value 0.994 | S. cerevisiae deletion strains, locus YDR392W, strain spt3, stronger effect = lower value 0.93 | S. cerevisiae deletion strains, locus YDR502C, strain sam2, stronger effect = lower value 1.01 | S. cerevisiae deletion strains, locus YEL003W, strain gim4, stronger effect = lower value 1 | S. cerevisiae deletion strains, locus YEL037C, strain rad23, stronger effect = lower value 0.986 | S. cerevisiae deletion strains, locus YEL061C, strain CIN8 (second series), stronger effect = lower value 0.998 | S. cerevisiae deletion strains, locus YER015W, strain faa2, stronger effect = lower value 0.998 | S. cerevisiae deletion strains, locus YER016W, strain bim1, stronger effect = lower value 1.01 | S. cerevisiae deletion strains, locus YER110C, stronger effect = lower value 1.01 | S. cerevisiae deletion strains, locus YER111C, strain swi4, stronger effect = lower value 1 | S. cerevisiae deletion strains, locus YER155C, strain BEM2 (second series), stronger effect = lower value 1.06 | S. cerevisiae deletion strains, locus YER155C, strain BEM2, stronger effect = lower value 0.976 | S. cerevisiae deletion strains, locus YER167W, strain BCK2, stronger effect = lower value 0.997 | S. cerevisiae deletion strains, locus YFR010W, strain ubp6, stronger effect = lower value 0.996 | S. cerevisiae deletion strains, locus YGL078C, strain dbp3, stronger effect = lower value 1.04 | S. cerevisiae deletion strains, locus YGL086W, strain mad1, stronger effect = lower value 1.01 | S. cerevisiae deletion strains, locus YGL167C, strain pmr1, stronger effect = lower value 0.993 | S. cerevisiae deletion strains, locus YGL173C, strain kem1, stronger effect = lower value 1.02 | S. cerevisiae deletion strains, locus YGL227W, strain vid30, stronger effect = lower value 0.999 | S. cerevisiae deletion strains, locus YGL240W, strain doc1, stronger effect = lower value 1.02 | S. cerevisiae deletion strains, locus YGL248W, strain PDE1, stronger effect = lower value 1.03 | S. cerevisiae deletion strains, locus YGL253W, strain hxk2, stronger effect = lower value 1 | S. cerevisiae deletion strains, locus YGR078C, strain PAC10, stronger effect = lower value 0.987 | S. cerevisiae deletion strains, locus YGR135W, strain pre9, stronger effect = lower value 1.03 | S. cerevisiae deletion strains, locus YGR252W, strain gcn5, stronger effect = lower value 1.05 | S. cerevisiae deletion strains, locus YHR013C, strain ard1, stronger effect = lower value 0.974 | S. cerevisiae deletion strains, locus YHR027C, strain rpn1, stronger effect = lower value 0.981 | S. cerevisiae deletion strains, locus YHR030C, strain SLT2, stronger effect = lower value 0.989 | S. cerevisiae deletion strains, locus YHR079C, strain IRE1 (second series), stronger effect = lower value 1.01 | S. cerevisiae deletion strains, locus YHR079C, strain IRE1, stronger effect = lower value 1 | S. cerevisiae deletion strains, locus YHR094C, strain hxt1, stronger effect = lower value 1 | S. cerevisiae deletion strains, locus YHR129C, strain ARP1, stronger effect = lower value 1 | S. cerevisiae deletion strains, locus YHR142W, strain chs7, stronger effect = lower value 0.982 | S. cerevisiae deletion strains, locus YHR200W, strain rpn10, stronger effect = lower value 0.998 | S. cerevisiae deletion strains, locus YIL066C, strain RNR3, stronger effect = lower value 1 | S. cerevisiae deletion strains, locus YIL073C, strain SPO22, stronger effect = lower value 1.06 | S. cerevisiae deletion strains, locus YIL125W, strain kgd1, stronger effect = lower value 0.995 | S. cerevisiae deletion strains, locus YIR030C, strain dcg1, stronger effect = lower value 1.01 | S. cerevisiae deletion strains, locus YJL092W, strain hpr5, stronger effect = lower value 0.988 | S. cerevisiae deletion strains, locus YJL095W, strain BCK1 (second series), stronger effect = lower value 1 | S. cerevisiae deletion strains, locus YJL095W, strain BCK1, stronger effect = lower value 1.05 and 0.977 | S. cerevisiae deletion strains, locus YJL115W, strain asf1, stronger effect = lower value 0.977 | S. cerevisiae deletion strains, locus YJL129C, strain trk1, stronger effect = lower value 1.01 | S. cerevisiae deletion strains, locus YJL134W, strain LCB3, stronger effect = lower value 0.994 | S. cerevisiae deletion strains, locus YJL154C, strain vps35, stronger effect = lower value 0.985 | S. cerevisiae deletion strains, locus YJL164C, strain tpk1, stronger effect = lower value 0.965 | S. cerevisiae deletion strains, locus YJL166W, strain qcr8, stronger effect = lower value 1.01 | S. cerevisiae deletion strains, locus YJL168C, strain set2, stronger effect = lower value 1.01 | S. cerevisiae deletion strains, locus YJL187C, strain SWE1 (second series), stronger effect = lower value 1.04 | S. cerevisiae deletion strains, locus YJL187C, strain SWE1, stronger effect = lower value 1.02 | S. cerevisiae deletion strains, locus YJR043C, strain POL32, stronger effect = lower value 0.99 | S. cerevisiae deletion strains, locus YJR066W, strain TOR1, stronger effect = lower value 0.886 | S. cerevisiae deletion strains, locus YKL009W, strain mrt4, stronger effect = lower value 1.04 | S. cerevisiae deletion strains, locus YKL068W, stronger effect = lower value 0.996 | S. cerevisiae deletion strains, locus YKL085W, strain MDH1 (second series), stronger effect = lower value 1.01 | S. cerevisiae deletion strains, locus YKL085W, strain MDH1, stronger effect = lower value 1.01 | S. cerevisiae deletion strains, locus YKL160W, strain elf1, stronger effect = lower value 0.977 | S. cerevisiae deletion strains, locus YKL190W, strain CNB1, stronger effect = lower value 1 | S. cerevisiae deletion strains, locus YKR001C, strain vps1, stronger effect = lower value 1.02 | S. cerevisiae deletion strains, locus YKR026C, strain gcn3, stronger effect = lower value 0.993 | S. cerevisiae deletion strains, locus YKR091W, strain srl3, stronger effect = lower value 0.99 | S. cerevisiae deletion strains, locus YLL001W, strain dnm1, stronger effect = lower value 1 | S. cerevisiae deletion strains, locus YLL026W, stronger effect = lower value 1 | S. cerevisiae deletion strains, locus YLL041C, strain sdh2, stronger effect = lower value 0.984 | S. cerevisiae deletion strains, locus YLR027C, strain aat2, stronger effect = lower value 1.01 | S. cerevisiae deletion strains, locus YLR039C, strain RIC1, stronger effect = lower value 1.1 | S. cerevisiae deletion strains, locus YLR058C, strain SHM2, stronger effect = lower value 1.02 | S. cerevisiae deletion strains, locus YLR102C, strain apc9, stronger effect = lower value 1 | S. cerevisiae deletion strains, locus YLR113W, strain HOG1, stronger effect = lower value 0.978 | S. cerevisiae deletion strains, locus YLR221C, strain rsa3, stronger effect = lower value 1.04 | S. cerevisiae deletion strains, locus YLR258W, strain gsy2, stronger effect = lower value 1.02 | S. cerevisiae deletion strains, locus YLR262C, strain YPT6 (second series), stronger effect = lower value 0.995 | S. cerevisiae deletion strains, locus YLR262C, strain YPT6, stronger effect = lower value 1.12 | S. cerevisiae deletion strains, locus YLR268W, strain sec22, stronger effect = lower value 0.999 | S. cerevisiae deletion strains, locus YLR320W, strain mms22, stronger effect = lower value 1.06 | S. cerevisiae deletion strains, locus YLR342W, strain FKS1, stronger effect = lower value 1.01 | S. cerevisiae deletion strains, locus YLR357W, strain rsc2, stronger effect = lower value 0.968 | S. cerevisiae deletion strains, locus YLR370C, strain arc18, stronger effect = lower value 1 | S. cerevisiae deletion strains, locus YLR371W, strain rom2, stronger effect = lower value 1.01 | S. cerevisiae deletion strains, locus YLR384C, strain iki3, stronger effect = lower value 0.999 | S. cerevisiae deletion strains, locus YLR418C, strain cdc73, stronger effect = lower value 1.03 | S. cerevisiae deletion strains, locus YML016C, strain PPZ1, stronger effect = lower value 1.01 | S. cerevisiae deletion strains, locus YML032C, strain rad52, stronger effect = lower value 0.999 | S. cerevisiae deletion strains, locus YML120C, strain ndi1, stronger effect = lower value 0.977 | S. cerevisiae deletion strains, locus YML124C, strain tub3, stronger effect = lower value 1.01 | S. cerevisiae deletion strains, locus YMR058W, strain fet3, stronger effect = lower value 1 | S. cerevisiae deletion strains, locus YMR078C, strain ctf18, stronger effect = lower value 1 | S. cerevisiae deletion strains, locus YMR125W, strain sto1, stronger effect = lower value 0.923 | S. cerevisiae deletion strains, locus YMR129W, stronger effect = lower value 0.996 | S. cerevisiae deletion strains, locus YMR205C, strain PFK2, stronger effect = lower value 0.975 | S. cerevisiae deletion strains, locus YMR223W, strain ubp8, stronger effect = lower value 1.02 | S. cerevisiae deletion strains, locus YMR231W, strain pep5, stronger effect = lower value 1.01 | S. cerevisiae deletion strains, locus YMR307W, strain GAS1, stronger effect = lower value 1.03 | S. cerevisiae deletion strains, locus YNL067W, strain RPL9B, stronger effect = lower value 1.03 | S. cerevisiae deletion strains, locus YNL071W, strain lat1, stronger effect = lower value 0.998 | S. cerevisiae deletion strains, locus YNL183C, strain NPR1, stronger effect = lower value 0.923 | S. cerevisiae deletion strains, locus YNL209W, strain ssb2, stronger effect = lower value 0.992 | S. cerevisiae deletion strains, locus YNL233W, strain BNI4, stronger effect = lower value 1.01 | S. cerevisiae deletion strains, locus YNL248C, strain rpa49, stronger effect = lower value 0.924 | S. cerevisiae deletion strains, locus YNL250W, strain rad50, stronger effect = lower value 1.03 | S. cerevisiae deletion strains, locus YNL271C, strain bni1, stronger effect = lower value 1.03 | S. cerevisiae deletion strains, locus YNL298W, strain CLA4, stronger effect = lower value 0.992 | S. cerevisiae deletion strains, locus YNL307C, strain MCK1, stronger effect = lower value 1.01 | S. cerevisiae deletion strains, locus YNL322C, strain KRE1 (second series), stronger effect = lower value 0.997 | S. cerevisiae deletion strains, locus YNR049C, strain mso1, stronger effect = lower value 0.979 | S. cerevisiae deletion strains, locus YNR052C, strain pop2, stronger effect = lower value 1.01 | S. cerevisiae deletion strains, locus YOL012C, strain htz1 0.651 | S. cerevisiae deletion strains, locus YOL147C, strain pex11, stronger effect = lower value 1 | S. cerevisiae deletion strains, locus YOR001W, strain rrp6, stronger effect = lower value 1.03 | S. cerevisiae deletion strains, locus YOR061W, strain CKA2, stronger effect = lower value 1.01 | S. cerevisiae deletion strains, locus YOR069W, strain VPS5, stronger effect = lower value 1 | S. cerevisiae deletion strains, locus YOR070C, strain gyp1, stronger effect = lower value 1.02 | S. cerevisiae deletion strains, locus YOR080W, strain dia2, stronger effect = lower value 1.02 | S. cerevisiae deletion strains, locus YOR083W, strain WHI5, stronger effect = lower value 0.97 | S. cerevisiae deletion strains, locus YOR106W, strain vam3, stronger effect = lower value 0.937 | S. cerevisiae deletion strains, locus YOR136W, strain idh2, stronger effect = lower value 1.03 | S. cerevisiae deletion strains, locus YOR144C, strain elg1, stronger effect = lower value 1 | S. cerevisiae deletion strains, locus YOR184W, strain ser1, stronger effect = lower value 0.996 | S. cerevisiae deletion strains, locus YOR231W, strain MKK1, stronger effect = lower value 0.994 | S. cerevisiae deletion strains, locus YOR265W, strain rbl2, stronger effect = lower value 0.996 | S. cerevisiae deletion strains, locus YOR270C, strain vph1, stronger effect = lower value 0.991 | S. cerevisiae deletion strains, locus YOR290C, strain snf2, stronger effect = lower value 0.919 | S. cerevisiae deletion strains, locus YOR316C, strain cot1, stronger effect = lower value 1.01 | S. cerevisiae deletion strains, locus YPL051W, strain arl3, stronger effect = lower value 1.03 | S. cerevisiae deletion strains, locus YPL078C, strain atp4, stronger effect = lower value 0.952 | S. cerevisiae deletion strains, locus YPL106C, strain sse1, stronger effect = lower value 0.972 | S. cerevisiae deletion strains, locus YPL240C, strain hsp82, stronger effect = lower value 1.01 | S. cerevisiae deletion strains, locus YPL256C, strain CLN2, stronger effect = lower value 0.975 | S. cerevisiae deletion strains, locus YPR119W, strain clb2, stronger effect = lower value 1.01 | S. cerevisiae deletion strains, locus YPR141C, strain kar3, stronger effect = lower value 1.01 | S. cerevisiae deletion strains, locus YPR163C, strain tif3, stronger effect = lower value 1.02 | S. cerevisiae deletion strains, locus YPR167C, strain met16, stronger effect = lower value 1.01 | S. cerevisiae deletion strains, strain wtn01, stronger effect = lower value 1 | S. cerevisiae strains, strain wild type, stronger effect = lower value 1
